This is part of a sample that, as a whole, favours compounds with a hit. Of some 79,000 tested, about 15% had one in any assay. Cut-off read from the data, not from the text of the source: active = growth inhibition above about 70%; inactive = the rest.
What was measured:
[1] = NCI Yeast Anticancer Drug Screen. Data for the rad50 strain (AID 155);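 note: 0% = growth of vehicle-only cultures of the same strain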; conditions: S. cerevisiae rad50 strain growth inhibition; at 50.0 µM; active compounds read high
Summary of the method: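 A DNA repair-deficient yeast mutant serves as the test organism; compound-induced growth inhibition is calculated against vehicle-treated cells.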

[2] = NCI Yeast Anticancer Drug Screen. Data for the mec2-1 strain (AID 157); conditions: S. cerevisiae mec2-1 strain, at 50.0 µM, active compounds read high
Summary of the method: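 Strain: mec2-1 (DNA repair/cell cycle alteration). Compound exposure, then growth measured; inhibition expressed relative to vehicle.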

[3] = NCI Yeast Anticancer Drug Screen. Data for the sgs1 mgt1 strain (AID 161);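 note: 0% = growth of cultures given vehicle only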; conditions: S. cerevisiae sgs1 mgt1 strain, at 50.0 µM, active compounds read high
Summary of the method: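 Read-out: growth inhibition vs vehicle controls. Cells: mutant yeast strain deficient in DNA damage repair.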

[4] = NCI Yeast Anticancer Drug Screen. Data for the cln2 rad14 strain (AID 165);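 note: 0% = growth equal to vehicle treated cultures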; conditions: S. cerevisiae cln2 rad14 strain, at 50.0 µM, active compounds read high
Summary of the method: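 Compounds are applied to the cln2 rad14 yeast strain, and growth is then compared with that of vehicle-treated cultures to give inhibition.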

[5] = NCI Yeast Anticancer Drug Screen. Data for the bub3 strain (AID 167); conditions: S. cerevisiae bub3 mutant strain, at 50.0 µM, active compounds read high
Summary of the method: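 Inhibition values come from growth of compound-treated mutant yeast normalised to vehicle-treated controls.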

[6] = NCI Yeast Anticancer Drug Screen. Data for the mlh1 rad18 strain (AID 175); conditions: S. cerevisiae mlh1 rad18 strain growth inhibition; at 50.0 µM; active compounds read high
Summary of the method: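 Read-out is yeast growth inhibition, calculated against vehicle-only controls. The compound was applied to a strain engineered with DNA damage repair alterations.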

Measured: growth inhibition

CCOC(=O)C(C#N)C1(O)C(=O)Nc2ccccc21 (stereo unspecified)
inactive: [1] -4.65% | [2] -5% | [3] -6.7% | [4] 3.8% | [5] 0.55% | [6] 10.2%

CO[Si](C)(OC)c1ccccc1
inactive: [1] -0.6% | [2] -23.8% | [3] -32.1% | [4] 13.2% | [5] -25.8% | [6] 2.75%

O=C(O)/C(=C\c1cc2c(cc1[N+](=O)[O-])OCO2)c1ccccc1
inactive: [1] 3.8% | [2] -5.35% | [3] 6.8% | [4] -41% | [5] -22.9% | [6] 17.9%

N#CC(C#N)=C(O)/C(=C/c1ccc(Cl)cc1Cl)NC(=O)c1ccccc1
inactive: [1] 9.4% | [2] 1.15% | [3] -7.9% | [4] 7.9% | [5] -13.3% | [6] 14.3%

COC(=O)c1cc(C)ccc1/C=C1\Cc2c(C)cc(C)cc2C1=O
inactive: [1] -12.2% | [2] -25.8% | [3] -6.85% | [4] -30.6% | [5] -46.1% | [6] -39.6%

Nc1ccc(C(=O)CC(N)C(=O)O)cc1O (stereo unspecified)
inactive: [1] -9.7% | [2] 21.4% | [3] -6.9% | [4] -17.9% | [5] 6.95% | [6] 11.3%

Cc1cc2sc(C)[n+](CCCOS(=O)(=O)[O-])c2cc1C
inactive: [1] -22.6% | [2] -23.9% | [3] -40% | [4] 36.3% | [5] -0.95% | [6] -35.9%

CC(C)CC(C#N)C(=O)O (stereo unspecified)
inactive: [1] -1.45% | [2] -1.95% | [3] -5.15% | [4] 5.45% | [5] -4.35% | [6] 2.1%

CCC(C)n1c(C)nc2cc(C(F)(F)F)cc(N)c21 (stereo unspecified)
inactive: [1] 20.7% | [2] 18.4% | [3] 8.4% | [4] -31.2% | [5] 11.6% | [6] 15.2%

CC(=O)Oc1cc(Oc2c(OC(C)=O)cc(Oc3c(OC(C)=O)cc(OC(C)=O)c(OC(C)=O)c3OC(C)=O)cc2OC(C)=O)cc(OC(C)=O)c1OC(C)=O
inactive: [1] 6.15% | [2] 3.1% | [3] 13.2% | [4] 4.5% | [5] 15.4% | [6] 10.4%

Cc1cc(C)[n+]([O-])c(C)c1
inactive: [1] -14.6% | [2] -8.85% | [3] -2.75% | [4] -8.6% | [5] -19.4% | [6] -2.85%

O=C(O)CNc1ccc([N+](=O)[O-])cc1C(=O)O
inactive: [1] -1.25% | [2] -1% | [3] 2.75% | [4] 7.4% | [5] -6.7% | [6] -5.95%

NNC(=O)CC1(O)CCCCC1
inactive: [1] -0.35% | [2] -9.2% | [3] 2.3% | [4] 0.4% | [5] -17.1% | [6] -19.8%

COC(=O)/C(C#N)=C/c1ccco1
inactive: [1] -34% | [2] 6.65% | [3] -14.2% | [4] 2.5% | [5] -2.05% | [6] -21.6%

O=C1CSC(c2cccc(F)c2)N1CCN1C(=O)CSC1c1cccc(F)c1 (stereo unspecified)
inactive: [1] 27.7% | [2] 16.7% | [3] 9.65% | [4] 20.6% | [5] 2.4% | [6] -7.5%

CCC(C)N(C(=O)C(C)Br)C(C)CC (stereo unspecified)
inactive: [1] 2.95% | [2] -9.4% | [3] -19.2% | [4] -39.2% | [5] -10% | [6] 5.9%

CC(C)(C)C1CCC2c3c([nH]c4ncccc34)C3C(=O)N(c4ccccc4)C(=O)C3C2C1 (stereo unspecified)
inactive: [1] 20.4% | [2] -6.15% | [3] 1.7% | [4] -67.2% | [5] -32.6% | [6] -7.85%

CCOC(=O)COc1cc(C)c2ccc(=O)oc2c1
inactive: [1] 3.9% | [2] -1.35% | [3] 10.8% | [4] 8.45% | [5] 6.4% | [6] 29.1%

CC1=CC(=O)c2cc(C)ccc2C1=O
inactive: [1] 6.1% | [2] -15% | [3] -8.35% | [4] -32.5% | [5] -2.95% | [6] -3.25%

O=C(CCCO)c1nc2ccccc2s1
inactive: [1] -2.5% | [2] 12.9% | [3] 2.8% | [4] -8.55% | [5] 11.8% | [6] 4.7%

O=C(O)CCc1ccccc1CC(=O)O
inactive: [1] 12.8% | [2] -9.95% | [3] -10.8% | [4] -10.1% | [5] -12.3% | [6] 13.2%

CS(=O)(=O)N1CC(CCl)c2ccc(NO)cc21 (stereo unspecified)
inactive: [1] 43.5% | [2] 27.9% | [3] 24.9% | [4] 17.3% | [5] 0.45% | [6] -32.4%

CC(=O)OCCC(C)Nc1ccnc2cc(Cl)ccc12 (stereo unspecified)
inactive: [1] -11.7% | [2] -7.45% | [3] 6.35% | [4] 13.2% | [5] -3.75% | [6] 12.2%

CN(C)CCSS(=O)(=O)O
inactive: [1] -4.9% | [2] -23.1% | [3] -26.3% | [4] 16.6% | [5] -19.1% | [6] -14.2%

Cc1ccc(CNc2ccccc2)cc1
inactive: [1] 18.9% | [2] -6.45% | [3] 27.3% | [4] 8.8% | [5] 14.7% | [6] 7.55%

CC(=O)C(C(=O)NCc1ccccc1)C(c1ccc2c(c1)OCO2)C(C(C)=O)C(=O)NCc1ccccc1 (stereo unspecified)
inactive: [1] -5.7% | [2] 1.25% | [3] -23.6% | [4] -17.3% | [5] -0.65% | [6] 0.45%

CCCCCCCCCC(C)=O
inactive: [1] -9.8% | [2] -4.4% | [3] -16% | [4] -17.9% | [5] 4.45% | [6] -12.2%

CCC12CCCN(Cc3ccccc3)C1c1c([nH]c3ccccc13)C(C(=O)OC)C2 (stereo unspecified)
inactive: [1] 11.8% | [2] -2.25% | [3] 17.6% | [4] 13.7% | [5] -0.25% | [6] 2.3%

COC1OC2COC(c3ccccc3)OC2C(NC(C)=O)C1OC(C)=O (stereo unspecified)
inactive: [1] 4.6% | [2] 17.7% | [3] 8.9% | [4] 9.9% | [5] -12.5% | [6] -13.1%

CSc1nc(-c2ccc([N+](=O)[O-])cc2)oc1/N=C/c1ccc([N+](=O)[O-])cc1
inactive: [1] -8.45% | [2] -9.65% | [3] -14.6% | [4] -29.1% | [5] 3% | [6] 4.35%

CCOC(=O)c1nc2ccccc2nc1Nc1ccc(OC)c(OC)c1
inactive: [1] -30.2% | [2] -31.5% | [3] -15.9% | [4] -15.6% | [5] -16.6% | [6] -19.3%

CCc1ccccc1OCc1ccccc1
inactive: [1] 18.4% | [2] 11.8% | [3] 14.2% | [4] 6.9% | [5] 1% | [6] 1.75%

O=c1c2ccccc2c(Cc2ccccc2)nn1C1CCCCCC1
inactive: [1] -14.2% | [2] 2% | [3] 30.9% | [4] -29.5% | [5] 27.1% | [6] 16.1%

CC1CCOCO1 (stereo unspecified)
inactive: [1] -3.3% | [2] 0.1% | [3] -1.05% | [4] 1.75% | [5] 13.1% | [6] -9.2%

CCOC(=O)c1nc2ccc(C(F)(F)F)cc2nc1Nc1ccc(OC)c(OC)c1
inactive: [1] -16.7% | [2] -11.9% | [3] -15.7% | [4] -6.15% | [5] -17.4% | [6] -8.75%

COC(=O)C(Cc1c[nH]c2ccccc12)NP(=O)(O)OCC1OC(n2cc(Br)c(=O)[nH]c2=O)CC1O (stereo unspecified)
inactive: [1] -34.8% | [2] -15.4% | [3] -9.25% | [4] -12% | [5] -16.3% | [6] -10.1%

NC(=O)C[n+]1cccc(C(=O)Nc2ccc(Cl)cc2)c1
inactive: [1] 2.3% | [2] 9.3% | [3] 3.95% | [4] -23.4% | [5] 29.2% | [6] -0.75%

CC(=O)Nc1ccc(S(=O)(=O)CCS(=O)(=O)c2ccc(NC(C)=O)cc2)cc1
inactive: [1] 7.35% | [2] 4.7% | [3] -16.1% | [4] -6.15% | [5] 3.65% | [6] -9.45%

O=C(N/C(=C\c1ccccc1Cl)c1nc2ccccc2[nH]1)c1ccccc1
inactive: [1] -20.5% | [2] -15.1% | [3] -23% | [4] 10.2% | [5] 38.9% | [6] 10%

CC(CO)(CO)N1C(=O)C2C3c4ccccc4C(c4ccccc43)C2C1=O (stereo unspecified)
inactive: [1] -2% | [2] 1.05% | [3] 1.65% | [4] -3.15% | [5] -3.95% | [6] -28.7%

CC(=O)OCC1OC(n2cnc([N+](=O)[O-])c2Br)C(OC(C)=O)C1OC(C)=O (stereo unspecified)
inactive: [1] 15.1% | [2] 15.4% | [3] 18.8% | [4] 25.5% | [5] 6.05% | [6] 21.8%

— PubChem BioAssay (NCI)
